TGFb inhibitor: TGF-b pathway inhibition. HepG2 CAGA-GFP TGF-b/SMAD3 reporter, GFP fluorescence, 18 h; TGF-beta stimulated, 500 pg/mL final. Potency, µM (top dose mostly 46.1 µM), without a hit: at the top dose activity, negative = inhibition, actives largely listed as inhibitors. 410,000 compounds, 1.2% hits. AID 588855; also: % is scaled to controls: 0 for no effect and ±100 for the full control effect; nearly all actives have a fitted effect of over 65% in size
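Inhibition of TGF-beta-driven CAGA-GFP reporter expression in HEPG2 cells is measured by cellular GFP fluorescence after 18 h stimulation with 500 pg/mL recombinant TGF-beta in 1% FBS medium at 37 degrees C.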
RORgamma inh: blocks mouse ROR gamma transcriptional activity | Potency, µM (top dose mostly 53.6 µM), without a hit: at the highest dose activity change, negative = inhibition, usual class: inhibitors | P51450 | 310,000 compounds, 5.4% hits | Drosophila S2 Gal4-RORgamma UAS-luciferase reporter, 20 h; also: % is scaled to controls: 0 for no effect and ±100 for the full control effect; nearly all actives have a fitted effect of over 60% in size
Target sequence (P51450 whole entry, looked up, the tested form may be a part): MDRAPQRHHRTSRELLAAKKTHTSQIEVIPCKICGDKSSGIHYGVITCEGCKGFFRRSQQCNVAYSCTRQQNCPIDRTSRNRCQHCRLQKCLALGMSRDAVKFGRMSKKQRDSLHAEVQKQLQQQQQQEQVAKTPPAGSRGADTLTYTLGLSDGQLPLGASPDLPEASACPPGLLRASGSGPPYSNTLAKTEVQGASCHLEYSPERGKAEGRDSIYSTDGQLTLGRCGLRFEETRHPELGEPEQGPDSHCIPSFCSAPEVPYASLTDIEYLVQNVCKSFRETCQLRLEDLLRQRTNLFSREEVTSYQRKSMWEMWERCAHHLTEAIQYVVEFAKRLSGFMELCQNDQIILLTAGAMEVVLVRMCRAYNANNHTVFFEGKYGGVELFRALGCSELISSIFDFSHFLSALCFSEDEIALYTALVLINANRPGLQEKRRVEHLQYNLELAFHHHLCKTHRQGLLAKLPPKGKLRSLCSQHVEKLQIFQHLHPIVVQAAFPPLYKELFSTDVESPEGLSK
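Drosophila S2 cells stably expressing Gal4-DBD/mouse RORγ fusion under metallothionein promoter plus UAS-luciferase; compound 1 h, then 700 uM CuSO4 induction for 20 h at ambient temperature; inhibition read as reduced luminescence.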
VP16 counter: Gal4-VP16 reporter inhibition counter-screen | Drosophila S2 Gal4-VP16 UAS-luciferase, luminescence, 20 h | Potency, µM (highest dose often 53.6 µM), inactives show at the top dose activity, negative = inhibition, usual class: inhibitors | 310,000 compounds, 3.5% hits;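 also: Gal4-VP16 expression switched on by copper sulfate through the metallothionein promoter; % is scaled to controls: 0 for no effect and ±100 for the full control effect; nearly all actives have a fitted effect of over 50% in size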
HepG2 viability: counter-screen for TGF-b inhibitors: cytotoxicity in HepG2 cells; HepG2 CAGA-GFP viability, ATP luminescence, 18 h; Potency, µM (top dose mostly 46.1 µM), for inactives: at the highest dose activity change, negative = cytotoxicity, actives largely listed as cytotoxic; 410,000 compounds, 0.76% hits; AID 588856
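HepG2 CAGA-GFP cells (1000/well, DMEM with 1% FBS) received compound, then TGF-beta at 500 pg/mL final, and were incubated 18 hours at 37 degrees C. Viability was read by CellTiter-Glo luminescence. Media-only wells were set as complete cell-killing and DMSO as no toxicity.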
S2 tox: cell viability loss in ATXN counter-screen | S2 cells (HEK-293 line with an ATXN2-luciferase reporter) viability, CellTiter-Fluor protease fluorescence, 24 h | Potency, µM (series often up to 56.7 µM), hits mostly cytotoxic | 400,000 compounds, 0.49% hits; also: nearly all actives have a fitted effect of over 40% in size
ATXN2 expr inh: ATXN2 expression inhibition; HEK-293 ATXN2-luciferase reporter, luminescence, 24 h; Potency, µM (top dose mostly 57 µM), for the others: top-dose activity change, negative = inhibition, hits mostly inhibitors; 360,000 compounds, 0.72% hits; also: % is scaled to controls: 0 for no effect and ±100 for the full control effect; nearly all actives have a fitted effect of over 55% in size
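ATXN2-luciferase reporter cells (luciferase flanked by upstream and downstream ATXN2 gene portions) were treated 24 h at 37 °C with compounds at up to 57 uM. SteadyGlo luminescence gave expression; GF-AFC fluorescence gave viability.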
Numbers without * were called inactive; i = inactive; ? = inconclusive; · = not tested or not shown; ! = not active in a repeat; [ ] = remark or other dose. A selection: hits, their analogues and other compounds. The true share with any hit is near 6.1%. Calls follow the shape of the dose curve; as a rule, active = well fitted curve in the direction sought with a large enough effect; inconclusive = small, poorly fitted or top-dose-only effect, or another doubt; inactive = no such curve, though single readings can be large; an effect the other way counts as inactive or inconclusive. Potency is read from the fitted curve at half-maximal effect.

SMILES | TGFb inhibitor | RORgamma inh | VP16 counter | HepG2 viability | S2 tox | ATXN2 expr inh
COc1ccc(C(=O)N/C(=C\c2ccco2)C(=O)OCc2ccco2)cc1 | 17.9% | 44.0% | 23.6% | 2.1% | i | 22.5%
O=C(CCc1ccccc1)NC(=S)Nc1ccc(S(=O)(=O)N2CCOCC2)cc1 | -29.1% | 22.4µM* | -20.1% | -30.4% | i | -9.4%
C=C1C=C(C)n2ncc(C(=O)Nc3cccc(C(=O)Nc4cccc(C(F)(F)F)c4)c3)c2N1 | 10.8% | · | · | 7.6% | · | ·
Cc1cnc(C)c(-c2cc(F)cc3c2OC(CNC(=O)Cc2c(C)noc2C)C3)n1 (centres undefined) | · | · | · | · | i | ·
C/C=C1\COC(C(=O)NCCCN2CCCC2=O)(C(F)(F)F)C=C1C=C(C)C (centres undefined) | ? | ? | ? | 11.2µM*! | i | 8.0%
CC(C)c1ccc(NC(=O)CSC2=Nc3ccccc3C3=NC(CC(=O)NC4CCCCC4)C(=O)N23)cc1 (centres undefined) | ? | · | · | 12.6µM* | · | ·
Cc1ccc(N2CCN(C(=O)CCc3c(C)nc4ncnn4c3C)CC2)c(C)c1 | ? | · | · | -22.8% | i | -25.9%
CC(C)N(C(=O)CSc1ncnc2sc(-c3ccccc3)cc12)C(C)C | -27.1% | -12.3% | 1.9% | -2.4% | i | 17.8%
CCC1=NN(C(=O)c2ccc(Br)cc2)C(O)(c2ccccc2)C1 (centres undefined) | ? | 12.6µM* | 7.08µM* | -26.3% | i | ?
CC(C)COc1ccc(CNC(=S)Nc2ccccc2)cc1Cl | 11.2µM* | 5.01µM* | 12.6µM* | 12.6µM* | i | -28.9%
CCN(CC)c1ccc2c(c1)CCCN2 | · | 2.82µM* | ? | · | · | ·
O=C1C(=Cc2ccccn2)CCc2ccccc21 | 10µM* | · | · | 12.6µM* | ? | ·
Cc1cccc(C(=O)N[C@H](C(=O)Nc2ncc(C)s2)C(C)C)c1 | 11.2µM* | -6.7% | -16.1% | 7.3% | i | 8.44µM*
O=C(NCC1CCC2(CCN(Cc3ccccc3O)CC2)O1)C1CCCO1 (centres undefined) | · | · | · | · | i | ·
Nc1nonc1-c1nc2ccccc2n1Cc1ccc(F)cc1Cl | -10.2% | 15.8µM* | ? | -12.7% | i | ·
O=C(Cn1cc(SCc2ccc(C(F)(F)F)cc2)c2ccccc21)N1CCCC1 | ? | · | · | 10µM* | · | ·
COc1ccc(NC(=S)N/N=C/c2cccn2Cc2ccc(F)cc2Cl)cc1 | 12.3% | 0.794µM* | 2.82µM* | -25.2% | i | -14.0%
CC(=O)Nc1cccc(-c2ccnc3c2CC(C)(C(=O)Nc2cccc(OC(F)(F)F)c2)O3)c1 (centres undefined) | 14.1µM* | · | · | -50.8% | ? | ?
C=C(C)CNC(=S)N/N=C/c1ccc(N2CCOCC2)cc1 | -22.7% | 2µM* | 5.01µM* | -7.5% | i | -6.6%
COc1ccc(/C=C/C(=O)Nc2ccc3nc4c(c(Nc5ccccc5OC)c3c2)CCCC4)cc1 | 7.08µM* | · | · | -83.8% | · | ·
O=C(NC(=S)Nc1nc2ccc(F)cc2s1)c1ccco1 | -4.5% | 0.794µM* | 1.78µM* | 14.3% | i | 19.6%
CCOc1ccccc1NC(=O)Cn1c(=O)n(CCC(=O)NCc2ccc3c(c2)OCO3)c(=O)c2ccccc21 | -5.5% | · | · | -0.2% | · | ·
CCc1nc2cc(C(=O)NC3CCS(=O)(=O)C3)cc(NC(=O)c3ccccc3OC)c2n1C (centres undefined) | · | · | · | · | i | ·
CCN(C(=O)c1c(-c2ccccc2Cl)noc1C)C1CCCCC1 | -13.6% | -5.1% | 3.6% | -19.9% | i | -31.2%
NC(=O)[C@@H]1CCCN1C(=O)c1cc(NC(=O)c2ccccc2)cc2ncn(C3CCCC3)c12 | · | · | · | · | i | ·
SMILES | TGFb inhibitor | RORgamma inh | VP16 counter | HepG2 viability | S2 tox | ATXN2 expr inh
CCOC(=O)c1c(NC(=O)/C=C/C(=O)O)sc(C)c1-c1ccc(Cl)cc1 | ? | -12.8% | 5.6% | 17.8µM* | ? | ?
Cc1ccccc1NC(=O)CSc1nnc(-c2ccccc2)n1-c1ccccc1 | -22.7% | 13.0% | 0.4% | -20.9% | i | -5.9%
Cc1ccc2oc(=O)c(/C=C(\O)C(C)(C)C)nc2c1 | -4.4% | 5.01µM* | -21.1% | -29.7% | i | -2.8%[11.3 µM]
COc1ccccc1-c1nnc(Nc2nc3c(OC)cccc3s2)o1 | ? | 1.58µM* | ? | -24.2% | ? | -23.9%
O=[N+]([O-])c1ccc(C=CC=Cc2ccccc2)cc1 | -16.9% | · | · | -42.8% | i | ·
O=C(Nc1nnc(-c2ccco2)o1)c1ccc(Cl)cc1 | 4.9% | 0.355µM* | 0.631µM* | -28.3% | i | -35.0%
CCCCN(C)CCCNC(=O)Cn1ncc2c3ccccc3n(Cc3cc(C)ccc3C)c2c1=O | ? | · | · | -25.8% | · | ·
C=CCn1c(CNS(=O)(=O)c2ccc(F)cc2)n[nH]c1=S | 0.0% | -14.5% | 0.5% | -1.4% | i | 2.2%
Cc1oc(-c2ccccc2NC(=O)C2CCCO2)nc1CNC(=O)c1cc(Cl)ccc1F (centres undefined) | · | · | · | · | i | ·
COc1cc(NC(C)=O)ccc1-c1cc2ccccc2oc1=O | ? | 13.2% | -19.3% | -14.4% | i | 34.7%
Oc1c(Cl)cccc1C=Nc1cc(C(F)(F)F)ccc1N1CCCC1 | 15.9% | 11.2µM* | ? | 4.6% | i | -1.3%
CC[C@@]1(c2ccccc2)NC(=O)NC1=O | · | -7.6% | 1.7% | · | · | ·
O=C(c1ccncc1)N1CCC2(CCC(CNC(=O)C3(N4CCOCC4)CCCCC3)O2)CC1 (centres undefined) | · | · | · | · | i | ·
CN1c2ccsc2C(O)=C(C(=S)Nc2ccccc2)S1(=O)=O | 28.3% | 10µM* | ? | -0.3% | i | -8.6%
COC(=O)c1ccc(NC(=O)CSc2cn(CC(=O)N3CCCCC3)c3ccccc23)cc1 | 5.62µM* | · | · | -17.6% | · | ·
Cc1cc(C)nc(-n2nc(C)c(Sc3ccc(F)cc3)c2N)n1 | ? | 2.24µM* | 3.98µM* | -31.7% | ? | 30.9%
COc1ccc(Nc2c3c(nc4ccc(NC(=O)/C=C/c5cccc(OC)c5OC)cc24)CCCC3)cc1OC | 3.55µM* | · | · | -93.1% | · | ·
CC1CCC(NC(=O)C2(C)Cc3ccccc3C(=O)N2Cc2ccc(Cl)cc2)CC1 (centres undefined) | · | · | · | -19.8% | · | ·
Cc1ccccc1NC(=S)C1=C(O)c2sccc2N(C)S1(=O)=O | 21.9% | ? | ? | 0.7% | i | -19.3%
COc1ccc(CNC(=O)Cn2nnc(-c3ccc(C(F)(F)F)cc3)n2)cc1 | 14.4% | · | · | -8.7% | i | -0.2%
COc1ccc(OC)c(N/C=C/C(=O)c2ccccc2)c1 | -18.9% | 4.47µM* | 5.01µM* | -45.6% | i | -81.0%
